Assay outcomes: PubChem BioAssay, several laboratories
Sampled rows, rich in hits. Any-hit rate of the full collection: about 2.1%.
NFkB transloc pot – enhancers of NFkB p65 translocation in HUVEC – imaging, IL-1B stimulus, high-content imaging, primary screen. HUVEC IL-1B NFkB p65 nuclear translocation imaging. activation, % at 2 µM. hit rate 0.3% among 94,000;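 active means activation above 40%, about the mean plus 3 SD, also judged a hit on visual image review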;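 further: percent activation is computed from the nuclear over cytoplasmic p65 intensity ratio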
NFkB transloc inh – inhibitors of IL-1B driven NFkB p65 nuclear import, primary screen, imaging, HUVEC, IL-1B stimulus, high-content imaging; HUVEC IL-1B NFkB p65 nuclear translocation imaging; hit rate 0.43% among 94,000; inhibition, % at 2 µM;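 active means inhibition above about 30% together with a positive call from visual inspection of the well image, limit read from the data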;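 further: nuclear over cytoplasmic p65 intensity ratio measured by imaging; 0% = IL-1B stimulated DMSO wells and 100% = unstimulated DMSO wells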
Measles CPE – compounds protecting cells from measles virus cytopathic effect, primary screen, measles RdRp inhibitor project, single point, MLSMR library, absorbance; protection (pct of control), % at 4 µM; AID 841, 2007; hit rate 1.5% among 140,000; Measles virus-infected cells, CPE protection; in the data active means protection mostly above about 24%, no sharp cut-off; inactive means mostly below about 26%
HUVEC tox IL1B – cytotoxicity in IL-1B stimulated HUVEC, primary screen, cytotoxicity control for IL-1B NFkB translocation project, imaging, Hoechst nuclear count, IL-1B stimulus; HUVEC cell count loss; cell count reduction, % at 2 µM; hit rate 0.41% among 94,000; AID 845, 2007;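 active means cell count reduction more than 3 SD above the screen-wide mean, cut at about 70% in these data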;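 further: normalized per plate to untreated control cells as the no-loss baseline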
* marks the source's active call; other numbers are inactive results; · = no result given.

SMILES | NFkB transloc pot | NFkB transloc inh | Measles CPE | HUVEC tox IL1B
COC(=O)c1sc(NC(=O)CSc2nncs2)c(C(=O)OC)c1C | 6.1 | -6.1 | 31.1* | -94.1
CCc1cccc2c(C(=O)COC(=O)c3ccccc3)c[nH]c12 | · | · | 28.0* | ·
CCOC(=O)c1ccccc1NS(=O)(=O)c1ccccc1F | -5.0 | 5.0 | 33.4* | 2.3
Cc1c(NC(=O)c2c(N)n(-c3ccccc3)c3nc4ccccc4nc23)c(=O)n(-c2ccccc2)n1C | · | · | 59.2* | ·
O=C(Nc1ccc(S(=O)(=O)Nc2nccs2)cc1)c1ccc(S(=O)(=O)N2CCOCC2)cc1 | · | · | 66.8* | ·
O=C(COC(=O)C1CCN(/C=C/C(=O)C(F)(F)F)CC1)Nc1ccccc1 | · | · | 7.6 | ·
CCCCC(CC)CNC(=O)CN(C)S(=O)(=O)c1cccc2nsnc12 (stereo not given) | -6.9 | 6.9 | 38.3* | 30.7
CC1(C)Cc2ccccc2-c2nnc(C(F)(F)F)n21 | · | · | 40.6* | ·
CCC(CC)C(=O)Nc1c(C)n(C)n(-c2ccccc2)c1=O | 8.0 | -8.0 | 47.9* | 2.8
COc1cc(/C=N/NS(=O)(=O)c2ccc3ccccc3c2)ccc1OCCN1CCOCC1 | · | · | 4.5 | ·
N#Cc1c2c(c(-c3ccco3)[nH]c1=O)CCCC2 | 19.4 | -19.4 | 46.4* | -80.9
O=S(=O)(CCc1nc2ccccc2o1)c1ccc2ccccc2c1 | -9.2 | 9.2 | 0.4 | -2.9
COc1ccc2cc3cc(C(=O)Nc4ccccc4N4CCN(C)CC4)oc3nc2c1 | 0.0 | 0.0 | 3.6 | -5.2
NC1=NS(=O)(=O)NC1c1cccc(Cl)c1 (stereo not given) | 6.8 | -6.8 | 4.0 | -17.8
C/C=C/C(=O)OCC(=O)Nc1c(Cl)cccc1Cl | 5.0 | -5.0 | 29.8* | -3.4
Cc1ccccc1C(=O)N1CCc2cc(-c3nc(NC(=O)Cc4ccc5c(c4)OCO5)sc3C)ccc21 | · | · | 62.1* | ·
O=C(OCn1ncc(Cl)c(Cl)c1=O)c1ccc(F)cc1 | -93.2 | 93.2* | 3.0 | 28.8
Fc1cccc(Cl)c1/C=N/Nc1c(Cl)cncc1Cl | · | · | 13.5 | ·
COc1ccc(-c2c(C)n([O-])c(C)c(C)[n+]2=O)cc1OC | 2.6 | -2.6 | 13.5 | -20.5
COc1ccc(NS(=O)(=O)c2ccc3oc(Nc4ccc5c(c4)OCCO5)nc3c2)cc1 | -5.4 | 5.4 | 92.5* | 3.5
Cc1ccc(NS(=O)(=O)c2ccc3c(c2)oc(=O)n3C)cc1F | 16.6 | -16.6 | 45.5* | 16.7
O=c1ccc(NS(=O)(=O)c2ccc(Cl)cc2)cn1Cc1ccc(Cl)c(Cl)c1 | -3.4 | 3.4 | 2.8 | 18.6
Cc1cc2oc(=O)cc(CN3CCOCC3)c2cc1C | -2.5 | 2.5 | 5.8 | -12.9
NC(=O)c1c(-c2ccc(Cl)cc2Cl)csc1NC(=O)Cc1ccccc1 | · | · | 18.9 | ·
O=C(Nc1ccccc1)N1CCN(c2ncccn2)CC1 | -9.9 | 9.9 | 14.9 | -8.8
SMILES | NFkB transloc pot | NFkB transloc inh | Measles CPE | HUVEC tox IL1B
Cc1cc(-n2nnc3ccccc32)nc2ccccc12 | 4.3 | -4.3 | 31.2* | -22.0
COc1ccccc1-c1cc(C(=O)N/N=C/C=C/c2ccccc2[N+](=O)[O-])c2ccccc2n1 | 41.9* | -41.9 | 26.3 | -2.1
CCc1cc(-c2[nH]ncc2-c2ccc3c(c2)OCO3)c(O)cc1O | · | · | 84.3* | ·
CN(N)c1nc(-c2ccccc2)nnc1C(F)(F)F | -0.8 | 0.8 | 6.6 | 85.8*
OCCN1CCOCCN(CCO)CCOCC1 | 6.3 | -6.3 | 2.9 | 11.5
O=C(COc1ccc(Cl)cc1)NCc1nnc(SCC(=O)N2CCCc3ccccc32)o1 | -1.4 | 1.4 | 3.1 | 5.2
COc1ccc(CCNC(=O)Cn2cccc2C(=O)c2ccccc2C)cc1OC | · | · | 7.8 | ·
CCOC(=O)c1cc[n+](CC(=O)c2ccc(F)cc2)cc1 | · | · | 10.2 | ·
Cc1sc(NC(=O)Cc2ccc3c(c2)OCO3)nc1-c1ccc2c(c1)CCN2C(=O)c1cccc(F)c1 | · | · | 53.4* | ·
Cc1ccc(Nc2nnns2)cc1 | -38.2 | 38.2* | 19.2 | -14.2
C/C=C/C=N/NC(=O)CN(c1ccc(Br)cc1)S(=O)(=O)c1ccccc1 | · | · | 2.9 | ·
O=C(C1CCCN(S(=O)(=O)c2ccc(F)cc2)C1)N1CCCC1 (stereo not given) | 22.5 | -22.5 | 5.8 | -8.0
Cc1ccc(S(=O)(=O)N(CC(=O)N2CCOCC2)C2CCCCC2)cc1 | 11.3 | -11.3 | 17.4* | 1.3
Cc1cc(N2CCCCCC2)nc2ccccc12 | 7.3 | -7.3 | 17.4 | -9.2
